Only some compounds are listed: those with a hit (about 19% of all), similar ones and a draw of the others.
TDP1 cell CPT = DT40-hTDP1 cell growth loss with CPT. chicken DT40 Tdp1-/-;hTDP1 cells + 20 nM CPT, ATP luminescence, 48 h. Potency, µM (doses to about 46.2 µM), inactives show at the highest dose activity change, negative = growth inhibition, hits mostly inhibitors. 420,000 tested, 12% active. AID 686979; further: potency means the concentration at half of the fitted maximal effect; nearly all actives have a fitted effect of over 55% in size
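Chicken DT40 Tdp1-/- cells complemented with human TDP1, 400 cells/well, exposed to compounds plus 20 nM camptothecin for at least 48 h at 37 C; viability read as ATP content by CellTiter-Glo luminescence.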
HT1080 IDH1KD tx = toxicity to HT-1080 IDH1 knockdown cells (counter line) | 360,000 tested, 2% active | HT-1080 IDH1 knockdown viability, ATP luminescence, 48 h | AID 686971 | Potency, µM (top dose mostly 46.1 µM), inactives show top-dose activity, negative = toxicity, usual class: cytotoxic;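 further: potency means the concentration at half of the fitted maximal effect; 0% = DMSO wells and -100% = cell-free medium wells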
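Luminescent ATP read-out (CellTiter-Glo, 10 min at room temperature) after 48 h compound exposure at 37 °C gave viability of IDH1-knockdown HT-1080 cells. Activity was normalised to DMSO and cell-free wells, then fitted as concentration-response curves.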
HT1080NT lethal = kills 2HG-producing HT-1080-NT fibrosarcoma cells; Potency, µM (highest dose often 46.1 µM), for the others: at the top dose activity, negative = less viability, most hits filed as cytotoxic; 360,000 tested, 1.6% active; HT-1080-NT fibrosarcoma viability, CellTiter-Glo ATP luminescence, 48 h;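 further: NT is the 2HG producing partner of a matched IDH1 knockdown line; potency means the concentration at half of the fitted maximal effect; 0% = DMSO-treated cells and -100% = media-only wells without cells; nearly all actives have a fitted effect of over 55% in size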
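Toxicity toward the 2HG-producing NT line was scored as %Activity, normalised to DMSO and no-cell wells, from CellTiter-Glo luminescence after 48 hours' treatment.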
IL-1B inflam inh = inflammasome signaling inhibition, IL-1 beta readout; activity change, % at 57.5 µM; 360,000 tested, 4.7% active; THP-1 LPS/ATP IL-1B secretion, AlphaLISA, 16 h; active compounds read low; in the data active means activity change below about -50%; inconclusive means mostly about -30% to -49%
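THP-1 cells pretreated 1 hr with compounds (up to 57.5 uM final), then stimulated with LPS (250 ng/mL final) plus ATP (1.25 mM final); secreted IL-1B measured by AlphaLISA after 16 hr, decreased signal indicating inhibition.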
TDP1 cell noCPT = qHTS for Inhibitors of human tyrosyl-DNA phosphodiesterase 1 (TDP1): qHTS in cells in absence of CPT | DT40 Tdp1-/- hTDP1 cells, no CPT, ATP luminescence, 48 h | Potency, µM (titrated, usually from 46.2 µM), for the others: at the highest dose activity change, negative = growth inhibition, usual class: inhibitors | 420,000 tested, 15% active | AID 686978, 2013; further: potency means the concentration at half of the fitted maximal effect; nearly all actives have a fitted effect of over 55% in size
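Growth of hTDP1-complemented DT40 Tdp1-knockout cells is measured by ATP luminescence after at least 48 hr compound exposure at 37 °C, with DMSO substituting for the 20 nM CPT used in the parallel screen.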
ELG1 DNA repair = inhibitors of ELG1-dependent DNA repair in HEK293T cells; HEK293T ELG1-luciferase reporter, luminescence, 16 h; DNA damage induced by 5-fluorouridine; Potency, µM (titrated, usually from 46.1 µM), for the others: at the highest dose activity change, negative = inhibition, actives largely listed as inhibitors; 330,000 tested, 2.3% active; AID 504467; further: potency means the concentration at half of the fitted maximal effect; nearly all actives have a fitted effect of over 55% in size
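DMSO vehicle served as the neutral condition. Each well held 2,000 cells given 5-fluorouridine plus compound; after 16 hr at 37 °C/5% CO2, ONE-Glo was added and luciferase measured 30 min later.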
The depositor's hits bear a star; [ ] = another dose, or the depositor's remark. Unless noted, the call rests on the fitted dose curve; in most records, active means well fitted curve in the direction sought with a large enough effect; inconclusive means small, poorly fitted or top-dose-only effect, or another doubt; inactive means no such curve, though single readings can be large; an effect the other way counts as inactive or inconclusive. Unless noted, on the % scale 0 is the no-effect control and ±100 the full control effect.

Results for COc1ccc(C2Nc3ccccc3C(=O)N2c2ccc(Cl)cc2)cc1COc1ccc(NC(C)=O)cc1 (stereo not drawn) ?
TDP1 cell CPT: inconclusive; TDP1 cell noCPT: 14.1µM*

What do the screens show for `CC(=O)c1sc(NC(=O)C(C)C)nc1C`?
TDP1 cell CPT: -0.4%; HT1080 IDH1KD tx: 10.8%; HT1080NT lethal: 7.2%; IL-1B inflam inh: -30.0; TDP1 cell noCPT: -20.7%; ELG1 DNA repair: -12.4%

What do the screens show for `CCSc1nnc(NC(=O)C(C)(C(F)(F)F)C(F)(F)F)s1`?
TDP1 cell CPT: 23.1µM*; HT1080 IDH1KD tx: inconclusive; HT1080NT lethal: inconclusive; IL-1B inflam inh: -0.6; TDP1 cell noCPT: 18.4µM*; ELG1 DNA repair: inconclusive

How did Cc1sc2ncnc(N3CCC(C(=O)Nc4nnc(CC(C)C)s4)CC3)c2c1C do in these assays?
TDP1 cell CPT: inconclusive; HT1080 IDH1KD tx: 1.3%; HT1080NT lethal: 5.5%; IL-1B inflam inh: 15.2; TDP1 cell noCPT: 23.1µM*; ELG1 DNA repair: -13.4%

Results for Cc1nc(-c2ccccc2)nc2[nH]c(C(C)C)cc(=O)c12 ?
TDP1 cell CPT: inconclusive; HT1080 IDH1KD tx: 7.8%; HT1080NT lethal: -16.6%; IL-1B inflam inh: -17.8; TDP1 cell noCPT: 20.6µM*; ELG1 DNA repair: -18.8%

How did NC(c1csc(Nc2ccc(C(=O)c3ccccc3)cc2)n1)c1ccccc1Cl (stereo not drawn) do in these assays?
TDP1 cell CPT: 20.6µM*; HT1080 IDH1KD tx: inconclusive; HT1080NT lethal: inconclusive; IL-1B inflam inh: -6.7; TDP1 cell noCPT: inconclusive

What do the screens show for `CC(C)[C@H](NC(=O)Nc1cccc(C(F)(F)F)c1)C(=O)O`?
TDP1 cell CPT: 20.9%; HT1080 IDH1KD tx: 8.0%; HT1080NT lethal: 13.6%; IL-1B inflam inh: 33.5; TDP1 cell noCPT: -0.9%; ELG1 DNA repair: 1.3%

What do the screens show for `CCOC(=O)[C@]12CCCC=C1N(Cc1ccc(Cl)cc1Cl)C(=O)[C@H](CC(=O)N1CCCC1)C2`?
TDP1 cell CPT: inconclusive; HT1080 IDH1KD tx: -8.4%; HT1080NT lethal: 1.2%; IL-1B inflam inh: 0.2; TDP1 cell noCPT: inconclusive

Results for COc1ccccc1N(CC(=O)N1CCCC1)S(=O)(=O)c1cc([N+](=O)[O-])ccc1Cl ?
TDP1 cell CPT: 16.4µM*; HT1080 IDH1KD tx: 4.9%; HT1080NT lethal: 1.8%; IL-1B inflam inh: -26.3; TDP1 cell noCPT: inconclusive; ELG1 DNA repair: inconclusive

Results for CCNS(=O)(=O)c1ccc(CCC(=O)N2CCN(C(=O)OCC)CC2)cc1 ?
TDP1 cell CPT: -5.3%; HT1080 IDH1KD tx: 4.2%; HT1080NT lethal: 1.9%; IL-1B inflam inh: 2.1; TDP1 cell noCPT: -13.6%; ELG1 DNA repair: -10.2%

What do the screens show for `COc1cccc(N(CC(=O)N2CCN(c3ccccc3OC)CC2)S(C)(=O)=O)c1`?
TDP1 cell CPT: -8.9%; HT1080 IDH1KD tx: -0.5%; HT1080NT lethal: 0.0%; IL-1B inflam inh: 0.0; TDP1 cell noCPT: inconclusive; ELG1 DNA repair: -1.4%

What do the screens show for `CCNc1nc(NCC)nc(SCCOC(=O)Nc2ccc(Cl)cc2Cl)n1`?
TDP1 cell CPT: inconclusive; HT1080 IDH1KD tx: 0.7%; HT1080NT lethal: 4.6%; IL-1B inflam inh: 7.6; TDP1 cell noCPT: inconclusive; ELG1 DNA repair: inconclusive

How did CC1(Oc2cccnc2Cl)CCN(Cc2ccc(OC(F)(F)F)cc2)C1 (stereo not drawn) do in these assays?
TDP1 cell CPT: 20.6µM*; HT1080 IDH1KD tx: 2.8%; HT1080NT lethal: -19.4%; IL-1B inflam inh: -56.2*; TDP1 cell noCPT: 18.4µM*

What do the screens show for `O=C1CN(C(=O)COc2ccc(Cl)cc2Cl)C(c2ccc(F)cc2)c2cc(F)ccc2N1` (stereo not drawn)?
TDP1 cell CPT: 20.6µM*; TDP1 cell noCPT: inconclusive

Results for COc1ccccc1[C@H]1C(c2cccc(C)c2)=NN(c2ccccc2)[C@@H]1CO ?
TDP1 cell CPT: inconclusive; HT1080 IDH1KD tx: inconclusive; HT1080NT lethal: inconclusive; IL-1B inflam inh: -16.1; TDP1 cell noCPT: inconclusive; ELG1 DNA repair: -24.6%

How did S=C(NCc1ccco1)N/N=C/c1ccc(Cl)cc1 do in these assays?
TDP1 cell CPT: inconclusive; HT1080 IDH1KD tx: 16.5%; HT1080NT lethal: 9.6%; IL-1B inflam inh: inconclusive; TDP1 cell noCPT: 20.6µM*; ELG1 DNA repair: inconclusive

What do the screens show for `COc1ccc(N2CCN(C(=O)Cc3ccc(Cl)cc3)CC2)cc1`?
TDP1 cell CPT: -18.7%; HT1080 IDH1KD tx: -0.1%; HT1080NT lethal: -7.5%; IL-1B inflam inh: -14.9; TDP1 cell noCPT: inconclusive; ELG1 DNA repair: -13.3%

What do the screens show for `CCc1ccc(-n2c(SCc3nc(-c4cc(OC)ccc4OC)no3)nnc2-c2ccccc2)cc1`?
TDP1 cell CPT: 18.4µM*; TDP1 cell noCPT: 20.6µM*

How did CC(=O)c1cccc(-c2ccc3c(c2)C(C)(Cc2ccccc2C#N)C(=O)N3)c1 (stereo not drawn) do in these assays?
TDP1 cell CPT: 16.4µM*; HT1080 IDH1KD tx: -12.4%; HT1080NT lethal: -20.4%; IL-1B inflam inh: 38.1; TDP1 cell noCPT: inconclusive

Results for Nc1ncnc2nc(SCCOc3ccc(Cl)cc3)[nH]c12 ?
TDP1 cell CPT: -9.5%; HT1080 IDH1KD tx: -5.8%; HT1080NT lethal: -2.8%; IL-1B inflam inh: 19.7; TDP1 cell noCPT: -17.5%; ELG1 DNA repair: 22.3%

How did O=C(CCCN1C(=O)c2cccc3cccc(c23)C1=O)N1CCN(c2ccccn2)CC1 do in these assays?
TDP1 cell CPT: inconclusive; HT1080 IDH1KD tx: 7.8%; HT1080NT lethal: 14.9%; IL-1B inflam inh: -3.6; TDP1 cell noCPT: inconclusive; ELG1 DNA repair: inconclusive

What do the screens show for `CCc1ccccc1NC(=O)c1ccc(F)c(S(=O)(=O)N2CCN(c3ccccc3OC)CC2)c1`?
TDP1 cell CPT: 14.6µM*; TDP1 cell noCPT: 13µM*

How did CC(C)(C)c1cc(C(C)(C)C)c2oc(=O)c(-c3nc4ccccc4[nH]3)cc2c1 do in these assays?
TDP1 cell CPT: 9.2µM*; TDP1 cell noCPT: 8.2µM*

What do the screens show for `COc1ccc(NC(=O)CN(C)C(=O)CN2C(=O)c3ccc([N+](=O)[O-])cc3C2=O)cc1`?
TDP1 cell CPT: 4.2%; HT1080 IDH1KD tx: 7.1%; HT1080NT lethal: 10.5%; IL-1B inflam inh: 14.7; TDP1 cell noCPT: 8.5%; ELG1 DNA repair: 1.2%

How did COc1cc(OC)cc(C(=O)NCCSC2CCCCC2)c1 do in these assays?
TDP1 cell CPT: -13.2%; HT1080 IDH1KD tx: -6.7%; HT1080NT lethal: 17.0%; IL-1B inflam inh: 9.3; TDP1 cell noCPT: -14.9%; ELG1 DNA repair: 0.0%

What do the screens show for `COc1cc(C(=O)NC2CCN(C)CC2)ccc1Nc1ncc2c(n1)N(C1CCCC1)CCC(=O)N2C(C)C`?
TDP1 cell CPT: inconclusive; HT1080 IDH1KD tx: inconclusive; HT1080NT lethal: inconclusive; IL-1B inflam inh: -9.2; TDP1 cell noCPT: 16.4µM*

Screening results from PubChem BioAssay.
